# Laboratory results taken from the supplement of paper PMC8728848.
# This is one part of a sample in which the strongest signals are shown more often than they occur.
# B1: XCL (Xerocomus chrysenteron) (protein)
# chain: MSYSITLRVYQTNRDRGYFSIVEKTVWHFANGGTWSEANGAHTLTQGGSGTSGVLRFLSTKGERITVAVGVHNYKRWCDVVTGLKPDETALVINPQYYNNGGRDYVREKQLAEYSVTSAIGTKVEVVYTVAEGNNLEANVIFS
# Key:
# Experiment in all cases: glycan array binding signal (z-score within array); higher = stronger binding
# Conditions in all cases: glycan notation: IUPAC condensed, linker removed
# [1] = target: Fuc(a1-2)Gal(b1-4)GlcNAc(b1-3)[Fuc(a1-2)Gal(b1-4)GlcNAc(b1-6)]GalNAc
# How it was run: (§1)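 Arrays were curated from the Consortium for Functional Glycomics database, 3228 in total, and kept only where the protein sequence was available. Binding is expressed as a within-array Z-score. This score was averaged across arrays of the same protein sequence at different concentrations or buffers and across linkers, and negative values can be read as non-binding.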
# [2] = target: Fuc(a1-2)[Gal(a1-3)]Gal(b1-3)GalNAc
# How it was run: as §1
# [3] = target: Fuc(a1-2)[Gal(a1-3)]Gal(b1-3)GlcNAc(b1-3)GalNAc
# How it was run: as §1
# [4] = target: Fuc(a1-2)[GalNAc(a1-3)]Gal
# How it was run: as §1
# [5] = target: Fuc(a1-2)[GalNAc(a1-3)]Gal(b1-3)GlcNAc(b1-3)GalNAc
# How it was run: as §1
# [6] = target: Fuc(a1-3)[Gal(b1-4)]GlcNAc(b1-2)Man(a1-3)[Fuc(a1-3)[Gal(b1-4)]GlcNAc(b1-2)Man(a1-6)]Man(b1-4)GlcNAc(b1-4)GlcNAc
# How it was run: as §1
# [7] = target: Fuc(a1-3)[Gal(b1-4)]GlcNAc(b1-3)Gal(b1-3)[Fuc(a1-4)]GlcNAc
# How it was run: as §1
# [8] = target: Gal(a1-3)GalNAc
# How it was run: as §1
# [9] = target: Gal(b1-3)GalNAc(a1-3)[Fuc(a1-2)]Gal(b1-4)GlcNAc
# How it was run: as §1
# [10] = target: Gal(b1-4)GlcNAc(b1-2)Man(a1-3)[Man(a1-6)]Man(b1-4)GlcNAc(b1-4)GlcNAc
# How it was run: as §1
# [11] = target: Gal(b1-4)GlcNAc(b1-3)[Gal(b1-4)GlcNAc(b1-6)]GalNAc
# How it was run: as §1
# [12] = target: Gal3S(b1-3)GalNAc
# How it was run: as §1
# [13] = target: Gal3S(b1-3)[Fuc(a1-4)]GlcNAc
# How it was run: as §1
# [14] = target: Gal6S(b1-3)GlcNAc6S
# How it was run: as §1
# [15] = target: Glc(b1-4)Glc
# How it was run: as §1
# [16] = target: GlcNAc(a1-4)Gal(b1-4)GlcNAc
# How it was run: as §1
# [17] = target: GlcNAc(a1-4)Gal(b1-4)GlcNAc(b1-3)Gal(b1-4)GlcNAc(b1-3)Gal(b1-4)GlcNAc
# How it was run: as §1
# [18] = target: GlcNAc(b1-2)Gal(b1-3)GalNAc
# How it was run: as §1
# [19] = target: GlcNAc(b1-2)Man(a1-3)[GlcNAc(b1-2)Man(a1-6)]Man(b1-4)GlcNAc(b1-4)GlcNAc
# How it was run: as §1
# [20] = target: GlcNAc(b1-2)Man(a1-3)[GlcNAc(b1-4)][GlcNAc(b1-2)Man(a1-6)]Man(b1-4)GlcNAc(b1-4)GlcNAc
# How it was run: as §1
# [21] = target: GlcNAc(b1-2)[GlcNAc(b1-4)]Man(a1-3)[GlcNAc(b1-4)][GlcNAc(b1-2)Man(a1-6)]Man(b1-4)GlcNAc(b1-4)GlcNAc
# How it was run: as §1
# [22] = target: GlcNAc(b1-2)[GlcNAc(b1-6)]Man(a1-6)[GlcNAc(b1-2)Man(a1-3)][GlcNAc(b1-4)]Man(b1-4)GlcNAc(b1-4)GlcNAc
# How it was run: as §1
# [23] = target: GlcNAc(b1-3)Gal
# How it was run: as §1
# [24] = target: GlcNAc(b1-3)Gal(b1-3)GalNAc
# How it was run: as §1
# [25] = target: GlcNAc(b1-3)[GlcNAc(b1-4)][GlcNAc(b1-6)]GlcNAc
# How it was run: as §1
# [26] = target: GlcNAc(b1-3)[GlcNAc(b1-6)]GalNAc
# How it was run: as §1
# [27] = target: GlcNAc(b1-4)Gal(b1-4)GlcNAc
# How it was run: as §1
# [28] = target: Kdn(a2-3)Gal(b1-4)Glc
# How it was run: as §1
# [29] = target: Neu5Ac(a2-3)Gal(b1-3)GalNAc6S
# How it was run: as §1
# [30] = target: Neu5Ac(a2-3)Gal(b1-4)GlcNAc(b1-2)Man(a1-3)[Neu5Ac(a2-6)Gal(b1-4)GlcNAc(b1-2)Man(a1-6)]Man(b1-4)GlcNAc(b1-4)GlcNAc
# How it was run: as §1
# [31] = target: Neu5Ac(a2-3)Gal(b1-4)[Fuc(a1-3)]GlcNAc
# How it was run: as §1
# [32] = target: Neu5Ac(a2-3)GalNAc(b1-4)GlcNAc
# How it was run: as §1
# [33] = target: Neu5Ac(a2-6)Gal(b1-4)GlcNAc(b1-3)Gal(b1-4)GlcNAc(b1-3)Gal(b1-4)GlcNAc
# How it was run: as §1
# [34] = target: Neu5Ac(a2-6)GlcNAc(b1-4)GlcNAc
# How it was run: as §1
# [35] = target: Neu5Ac(a2-8)Neu5Ac(a2-3)Gal(b1-4)Glc
# How it was run: as §1
# [36] = target: Neu5Ac(a2-8)Neu5Ac(a2-3)[GalNAc(b1-4)]Gal(b1-4)Glc
# How it was run: as §1
# [37] = target: Neu5Gc(a2-6)GalNAc
# How it was run: as §1
binder,measurement,setting,value
B1,glycan array binding signal (z-score),[1],-0.27
same,glycan array binding signal (z-score),[2],-0.324
same,glycan array binding signal (z-score),[3],-0.303
same,glycan array binding signal (z-score),[4],-0.237
same,glycan array binding signal (z-score),[5],-0.249
same,glycan array binding signal (z-score),[6],-0.324
same,glycan array binding signal (z-score),[7],-0.31
same,glycan array binding signal (z-score),[8],-0.207
same,glycan array binding signal (z-score),[9],3.43
same,glycan array binding signal (z-score),[10],-0.272
same,glycan array binding signal (z-score),[11],-0.282
same,glycan array binding signal (z-score),[12],3.44
same,glycan array binding signal (z-score),[13],-0.322
same,glycan array binding signal (z-score),[14],-0.321
same,glycan array binding signal (z-score),[15],-0.304
same,glycan array binding signal (z-score),[16],2.15
same,glycan array binding signal (z-score),[17],5.84
same,glycan array binding signal (z-score),[18],-0.139
same,glycan array binding signal (z-score),[19],4.71
same,glycan array binding signal (z-score),[20],5.38
same,glycan array binding signal (z-score),[21],4.92
same,glycan array binding signal (z-score),[22],3.42
same,glycan array binding signal (z-score),[23],0.225
same,glycan array binding signal (z-score),[24],3.71
same,glycan array binding signal (z-score),[25],0.592
same,glycan array binding signal (z-score),[26],0.896
same,glycan array binding signal (z-score),[27],-0.303
same,glycan array binding signal (z-score),[28],-0.294
same,glycan array binding signal (z-score),[29],3.87
same,glycan array binding signal (z-score),[30],-0.32
same,glycan array binding signal (z-score),[31],-0.3
same,glycan array binding signal (z-score),[32],-0.279
same,glycan array binding signal (z-score),[33],-0.311
same,glycan array binding signal (z-score),[34],-0.322
same,glycan array binding signal (z-score),[35],-0.311
same,glycan array binding signal (z-score),[36],-0.316
same,glycan array binding signal (z-score),[37],0.059
